Assay outcomes deposited in PubChem by The Scripps Research Institute Molecular Screening Center.
Compounds with a hit are over-represented: about 1.8% of the library has one in this group of screens.
LYPLA1 counter: LYPLA1 inhibitors, primary screen, counter-screen for PME1 inhibitor project, biochemical, fluorescence polarization, FP-Rh probe ABPP; Acyl-protein thioesterase 1 (Homo sapiens), O75608; recombinant LYPLA1; inhibition, % at 5.9 µM; actives 0.16% (n = 320,000); AID 2174, 2009;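 active means inhibition above the mean of all tested compounds plus 3 SD, set per campaign, cut at about 14% in these data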;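 further: inhibitors block serine hydrolase probe labeling of LYPLA1 so polarization falls; 0% = enzyme with DMSO and 100% = wells lacking LYPLA1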
PME-1 primary: PME-1 inhibitors via competitive probe labeling, primary screen, biochemical, fluorescence polarization, FP-Rh probe, HTS; inhibition, % at 5.9 µM; AID 2130, 2009; actives 0.53% (n = 320,000); recombinant PME-1;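 active means inhibition above the campaign mean of all compounds plus 3 SD, cut at about 26% in these data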;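 further: competitive labeling of PME-1 active site by serine hydrolase directed probe; 0% = PME-1 with DMSO and 100% = wells lacking PME-1 enzyme; inhibitors block probe labeling so polarization falls and inhibition rises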
Target sequence (Q9Y570 whole entry, looked up): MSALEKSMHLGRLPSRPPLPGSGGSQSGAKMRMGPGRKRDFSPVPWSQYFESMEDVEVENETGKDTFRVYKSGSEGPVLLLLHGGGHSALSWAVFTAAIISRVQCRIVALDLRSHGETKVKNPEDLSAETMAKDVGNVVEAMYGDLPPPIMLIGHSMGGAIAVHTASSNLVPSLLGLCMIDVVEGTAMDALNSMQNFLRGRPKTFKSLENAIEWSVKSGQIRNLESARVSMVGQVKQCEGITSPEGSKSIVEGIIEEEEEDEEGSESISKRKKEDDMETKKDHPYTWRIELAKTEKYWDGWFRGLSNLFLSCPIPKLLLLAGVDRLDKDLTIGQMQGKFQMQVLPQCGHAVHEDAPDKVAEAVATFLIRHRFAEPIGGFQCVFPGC
GSTO1 counter: inhibitors of recombinant GSTO1, primary screen, counter-screen for RBBP9 inhibitor project, biochemical, fluorescence polarization. actives 1.1% (n = 300,000). activity-based probe fluorescence polarization. Glutathione S-transferase omega-1 (Homo sapiens), P78417. inhibition, % at 5.96 µM;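 active means inhibition above the campaign mean inhibition plus 3 SD, cut at about 35% in these data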;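 further: 0% = GSTO1-1 with DMSO and 100% = wells lacking GSTO1-1 enzyme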
Fam108B counter: mouse Fam108B serine hydrolase inhibitors, primary screen, counter-screen for RBBP9 inhibitor project, biochemical, fluorescence polarization; recombinant Fam108B, FP-Rh probe fluorescence polarization; inhibition, % at 9.51 µM; actives 0.33% (n = 300,000); AID 1947, 2009;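 active means inhibition above the screen mean inhibition plus 3 SD, computed separately per campaign, cut at about 18% in these data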;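 further: inhibitors lower polarization as less probe binds the enzyme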
LYPLA2 counter: LYPLA2 inhibitors, primary screen, counter-screen for PME1 inhibitor project, biochemical, fluorescence polarization, FP-Rh probe ABPP; Acyl-protein thioesterase 2 (Homo sapiens), O95372; recombinant LYPLA2; inhibition, % at 5.9 µM; actives 0.38% (n = 320,000); AID 2177, 2009;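 active means inhibition above the screen-wide mean plus 3 SD, limit set per campaign, cut at about 26% in these data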;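 further: 0% = LYPLA2 with DMSO and 100% = wells lacking LYPLA2 enzyme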
Target sequence (O95372 whole entry, looked up): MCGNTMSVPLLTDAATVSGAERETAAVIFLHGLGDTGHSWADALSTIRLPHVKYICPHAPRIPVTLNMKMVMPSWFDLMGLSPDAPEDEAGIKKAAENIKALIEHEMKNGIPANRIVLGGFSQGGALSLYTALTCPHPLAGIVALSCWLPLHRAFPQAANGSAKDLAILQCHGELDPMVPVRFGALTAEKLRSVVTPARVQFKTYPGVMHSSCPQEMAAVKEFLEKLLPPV
PAD4 FP inh: human PAD4 inhibitors, primary screen, biochemical, fluorescence polarization, 1536-well format; recombinant PAD4, RCA probe fluorescence polarization; Protein-arginine deiminase type-4 (Homo sapiens), Q9UM07; actives 0.41% (n = 330,000); inhibition, % at 6.36 µM;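 active means percent inhibition above a cutoff equal to the mean of all tested compounds plus 3 SD, cut at about 15% in these data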;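 further: 0% = PAD4 with RCA probe and DMSO and 100% = probe without PAD4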
Numbers without * were called inactive; x = no result given.

SMILES	LYPLA1 counter	PME-1 primary	GSTO1 counter	Fam108B counter	LYPLA2 counter	PAD4 FP inh
Cc1ccc(C(=O)NC(=C(Cl)Cl)S(=O)(=O)c2ccccc2)cc1	-2.4	0.6	39.3*	-0.1	-2.7	3.2
O=C(CSc1n[nH]c(=O)[nH]c1=O)Nc1ccc(SC(F)F)cc1	x	x	x	x	x	0.1
Cc1ccc2nccc(C(=O)N3CCCC(Nc4ccc(F)cc4)C3)c2c1 (stereo not drawn)	4.2	0.6	0.9	-3.9	-0.7	-1.4
C=CCC1(CC=C)CCCN1C(=O)c1cc(COc2ccc(C)nc2)on1	-0.1	-4.7	-1.2	-0.7	-1.4	0.6
CCN(CC)CCSc1nnc2c3ccccc3n(CCc3ccccc3)c2n1	-5.1	1.9	2.1	1.3	-5.3	7.1
COc1cccc(C(=O)NC2CCNCC2)c1	4.5	-2.0	11.0	1.8	4.2	-0.1
O=C1CC(c2ccc(Cl)cc2)c2c(O)cc(O)cc2O1 (stereo not drawn)	-2.8	3.4	37.4*	-7.7	3.7	-0.1
CC(=O)N(Cc1ccc(F)cc1)c1cccc(C)c1C	-3.8	3.7	1.4	1.4	0.5	0.6
C=CCOc1c(Br)cc(/C=N/Nc2ccc(C(=O)O)cc2)cc1OCC	6.6	48.1*	11.0	17.1	4.7	6.3
Brc1ccc(N=NNc2ccccc2)cc1	-2.8	32.9*	-0.3	3.0	0.8	0.3
CSc1ccc(CNC(=O)C2CCC(=O)N(CCc3cccc(F)c3)C2)cc1 (stereo not drawn)	0.3	1.1	2.3	4.3	6.7	1.0
CCN(CC)S(=O)(=O)N1CCN(S(=O)(=O)N2CCOCC2)CC1	0.5	5.0	5.3	-0.1	5.0	-4.8
COC(=O)c1cccc(NC(=O)c2cnn(C)c2)c1	-1.1	1.2	0.7	4.0	6.2	5.2
CC(C)(C)c1cc(CCC(=O)NCC2CCCO2)cc(C(C)(C)C)c1O (stereo not drawn)	0.6	1.7	1.8	-2.1	-3.1	2.0
COc1ccccc1NS(=O)(=O)c1cccc(-n2c(O)c(C=Nc3ccccc3C(=O)O)c3ccccc3c2=O)c1	8.2	81.8*	-2.2	18.1	3.1	-0.5
COc1ccc(-c2noc(CN3CCN(c4ccccc4)CC3)n2)cc1	1.0	-0.8	-6.4	1.5	-3.3	-3.5
O=C(CN(c1ccc([N+](=O)[O-])cc1)S(=O)(=O)c1ccccc1)N1CCCCC1	1.0	6.2	-0.3	4.5	1.4	1.6
CCC1CCCCN1C(=O)CCc1nnc(C2CCCCC2)o1 (stereo not drawn)	0.0	2.6	2.1	-2.4	3.5	3.1
CCc1cc(C(=O)N=Nc2c(O)[nH]c3ccc([N+](=O)[O-])cc23)c2ccccc2n1	-12.4	-1.0	43.3*	9.2	-8.1	-7.1
CC(C)[C@H](NC(=O)c1ccccc1)C(=O)OCC(=O)c1ccc(S(=O)(=O)N2CCCCC2)cc1	0.9	1.0	37.1*	-0.9	0.9	-0.7
O=C(N=Nc1c(O)n(Cc2ccccc2)c2ccccc12)c1cc2ccccc2cc1O	-3.8	51.1*	-2.2	1.4	0.0	-2.5
O=C(/C=C/c1ccco1)NC(=S)Nc1ccc(N2CCCC2)cc1	4.8	15.8	50.3*	1.4	13.5	1.2
COc1ccccc1-n1cc(C(=O)NCC(=O)NCc2ccc(F)cc2)c2ccccc2c1=O	0.3	6.0	-0.9	3.7	3.5	2.6
CCc1ccc(S(=O)(=O)Nc2ccccn2)cc1	0.7	-1.1	4.8	2.1	-3.8	-3.0
CCc1ccc2nc(SCC(=O)N3CC(=O)Nc4ccccc43)c(C#N)cc2c1	-0.8	34.1*	-1.9	-4.7	1.3	-26.8
SMILES	LYPLA1 counter	PME-1 primary	GSTO1 counter	Fam108B counter	LYPLA2 counter	PAD4 FP inh
O=C(CCl)Nc1ccccc1C(=O)NCc1ccccc1	-1.1	-3.9	85.9*	-3.2	-2.3	-0.8
CN(Cc1cccnc1)C(=O)c1cc(COc2ccc3c(c2)CCCC3)on1	-0.3	-1.7	-2.1	-4.3	8.1	0.8
CC(=O)c1ccc(NS(=O)(=O)c2cccc(C(=O)Nc3ccccc3C(=O)O)c2)cc1	-3.6	-5.0	-27.0	-5.3	-6.7	-2.9
COc1ccc(NC2=C(NCCO)C(=O)c3ccccc3C2=O)cc1	-0.9	1.7	44.4*	1.1	11.8	-13.5
CCC(=O)Nc1nc(C)c(-c2csc(Nc3cccc(O)c3)n2)s1	4.0	30.1*	1.1	16.4	12.4	-2.0
COc1ccc(C)cc1NC(=S)NC12CN3CN(CN(C3)C1)C2	0.8	2.5	7.8	0.8	7.1	-1.5
COc1cccc(CNC(=O)Cn2ccc3cc(S(=O)(=O)N4CCCCCC4)ccc32)c1	2.4	14.6	-6.1	0.2	2.4	-4.8
Cc1ccc2nc(=O)c(NNc3ccccc3)cnc2c1	-3.0	41.3*	-3.4	3.7	-0.6	-1.6
CCC(=O)NC(c1ccc(C)cc1)c1cc([N+](=O)[O-])c2cccnc2c1O (stereo not drawn)	-5.5	8.8	13.4	1.8	1.5	24.9*
CCCCN(C(=O)CSc1nnc(Nc2ccccc2)s1)c1c(N)n(CCC)c(=O)[nH]c1=O	-3.6	-1.7	-3.9	-11.0	-10.7	20.2*
CNc1ccc(Br)cc(C(=O)/C=C/c2cccc(OC)c2)c1=O	-3.6	12.7	35.5*	3.2	3.2	-3.6
COc1ccccc1NC(=O)c1cc2ccc(O)cc2o/c1=N\O	1.9	27.4*	-9.5	15.7	7.4	-0.8
CCCCCCCC(=O)Nc1cc(C(=O)NCCC)ccc1N1CCC2(CC1)CC(c1ccccc1)=NO2	0.6	-0.7	-4.8	0.3	-1.7	-0.4
COC(=O)c1ccc(NC(=O)C(=O)N2CCN(C(=S)Nc3cccc(OC)c3)CC2)cc1	-6.7	1.2	3.3	0.7	56.1*	2.3
Cn1nnnc1SCC(=O)NC(=O)c1cccc([N+](=O)[O-])c1	0.7	2.9	4.3	3.4	3.6	0.6
Cc1ccc(C(=O)NC2(O)C(=O)c3ccccc3C2=O)cc1C	5.0	1.6	74.6*	6.7	6.2	8.7
COCCN(C(=O)CCl)C(C(=O)NC1CCCCC1)c1ccccc1C (stereo not drawn)	6.3	-4.2	99.4*	-3.9	11.6	2.5
O=C1c2cccc3cccc(c23)C(=O)C1(O)O	-2.6	2.0	62.8*	2.2	-7.3	2.7
